Source: PubChem
Pf apPOL inh: Pf-apPOL DNA polymerase inhibition. Recombinant Pf-apPOL, molecular beacon fluorescence, 1.5 h. inhibition, % at 10 µM. hit rate 0.25% among 210,000
mHTT-CaM PPI inh: inhibitors of human mutant huntingtin-calmodulin interaction | P42858 | AlphaScreen His-mHTT/GST-CaM binding, luminescence | inhibition, % at 15 µM | hit rate 3.6% among 190,000;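 also: 0% = both proteins with DMSO and 100% = one protein alone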
Numbers without * were called inactive; i = inactive; / = not tested or not shown; ! = not active in a repeat. Many of the other results were omitted from the sample, so hits are more common in it than they were. Rule as the data show it: active = inhibition above about 50%; inactive = the rest.

SMILES	Pf apPOL inh	mHTT-CaM PPI inh
COc1ccc2nc(-c3cccc(NC(=O)COc4ccc(C(C)=O)cc4OC)c3)cn2n1	-9	64*
CC(C)(C)c1cc(C(=O)Nc2ccc(C#N)cc2)nc2ccnn12	-2	-14
C=CCNC(=O)C1CC(c2ccc(F)c(C)c2)CN(C(C)=O)C1 (stereo not drawn)	-2	34
CCN1CCn2cc(C(=O)N3CCN(c4cccc(Cl)c4)CC3)nc2C1	-5	53*
O=C1C(=O)N(CCCCN2C(=O)C(=O)c3ccccc32)c2ccccc21	2	7
COc1ccc(OCC(=O)N2CCC(n3nc(-c4ccsc4)ccc3=O)CC2)cc1	-2	88*
CC(C)N1CCC2(CC1)N=C(c1cc(Cl)ccc1O)CC(c1ccccc1O)N2 (stereo not drawn)	5	32
O=[N+]([O-])c1cc(Br)c(O)c(/C=C/c2ccc3cccc(O)c3n2)c1	-11	83*
CCN(CC)c1ccc(NC(=O)CCS(=O)(=O)c2cccc3nsnc23)c(C)c1	-2	17
Cc1ccc(S(=O)(=O)N2CC3CN(C(=O)NCc4ccco4)CC(C2)O3)cc1	-5	7
ClC(Cl)(Cl)CCCCn1nnc2ccccc21	-2	100*
CCOc1cc2c(c([N+](=O)[O-])c1)NC(C1CC=CCC1)C1CC=CC21 (stereo not drawn)	3	71*
CCSc1ccsc1C1C(C#N)=C(N)N(c2ccccc2F)C2=C1C(=O)CCC2 (stereo not drawn)	-6	43
Cn1ncc(N2CCCC(C(=O)NCc3ccccc3C(F)(F)F)C2)cc1=O (stereo not drawn)	2	-1
c1ccc(C2=NN3C(C2)c2ccccc2OC3c2ccc3c(c2)OCO3)cc1 (stereo not drawn)	-1	5
COc1ccc(CN2CCN(Cc3ccc4c(c3)OCO4)CC2)c(C)c1C	4	7
Cc1cc(C)c(C#N)c(SCc2nnc(-c3ccc([N+](=O)[O-])cc3)o2)n1	1	0
CC(C)(Oc1ccc(Cl)cc1)C(=O)Nc1nnc(C2CC(=O)N(c3ccccc3)C2)o1 (stereo not drawn)	-35	98*
COc1ccc(Cl)cc1NC(=O)c1c(NCc2ccccn2)sc2c1CCCC2	-17	75*
Cn1cccc1/C=N/NC(=O)c1cccs1	/	i
Cc1ccc(-n2nc3c(c2NC(=O)c2ccc(F)cc2)CSC3)c(C)c1	57*	28
COc1cccc(-c2cc(C3CCN(C(=O)c4ccccc4OC)CC3)[nH]n2)c1	0	23
O=C(NCc1ccc(F)cc1)N1CCC2(CC1)Nc1ccccc1-n1cccc12	-4	56*
CC1=NN(c2ccc(Cl)cc2)C(=O)/C1=C/c1ccccc1[N+](=O)[O-]	-3	17
COc1cc(C(CCN2CCCC(C)C2)c2c(OC)cc(OC)c3c(C)cc(=O)oc23)cc(OC)c1OC (stereo not drawn)	-11	14
SMILES	Pf apPOL inh	mHTT-CaM PPI inh
COc1ccc(C2/C=C\CN(C(=O)Nc3ccccc3-c3ccccc3)CC(=O)N2Cc2ccc(F)cc2)cc1 (stereo not drawn)	-1	60*
Cc1cccc(C2C(C(=O)NCC3CCCO3)c3ccccc3C(=O)N2C2CC2)c1 (stereo not drawn)	-2	3
O=C1OC(c2cccc([N+](=O)[O-])c2)=N/C1=C\c1cc(Br)cs1	0	92*
c1cnc(-c2n[nH]c(C3CCCN(CC4CCCCC4)C3)n2)cn1 (stereo not drawn)	-8	54*
COc1ccc(CNc2ccc3[nH]ncc3c2)cc1C	12	65*
COc1ccc(/C=C2\SC(=O)N(c3ccccc3OC)C2=O)cc1	-4	4
OC(CN1CCN(c2ccc(F)cc2)CC1)c1c[nH]c2ccc(F)cc12 (stereo not drawn)	-4	32
O=C(O)c1ccc2c(c1)C(=O)/C(=C/c1ccco1)C2=O	0	8
Cc1nc(C)c(-c2nnc(NC(=O)c3cc(=O)c4ccccc4o3)o2)s1	-8	-14
Cc1ccc2c(c1)c1cccc3c1n2CCN3CCC(N)=O	-4	69*
Cc1cccc(OCC(=O)N2CC(CN(C)C)C3(CCOCC3)C2)c1 (stereo not drawn)	-5	-5
COc1nn(C)cc1C(=O)Nc1nnc(-c2csc(C)n2)o1	0	58*
Cn1nc(COCc2ccccc2)c2c1CCN(C(=O)Nc1ccc(F)c(Cl)c1)C2	-2	14
Fc1ccc(-c2cc3n(n2)CCCN(Cc2cccc(F)c2)C3)cc1	-5	92*
O=C(Nc1ccc2c(c1)OCO2)C1CC(=O)N(CCc2c[nH]c3ccc(Cl)cc23)C1 (stereo not drawn)	-4	82*
CC(=O)Nc1ccc(S(=O)(=O)N2CCN(C(=O)c3cccc([N+](=O)[O-])c3)CC2)cc1	-10	5
CC(C)NC(=O)C1=CCN(C(=O)NC(C)C)CC1	-1	9
COc1ccc(-c2ccc(C(=O)N3CCCCC3)s2)c(OC)c1OC	-8	0
C#CCn1cc(/C=C2/SC(=NC)N(C)C2=O)c2ccccc21	/	7
Cc1ccc(NS(=O)(=O)c2ccc3[nH]c4c(c3c2)CCCCC4)nc1	-4	60*
CCCCN(C)S(=O)(=O)c1ccc(C(=O)Nc2nc3c(s2)Cc2ccccc2-3)cc1	-2	-6
COc1ccc(OC)c(NC(=O)CN2CCC(c3nc(-c4cccc(F)c4)no3)CC2)c1	-3	3
Brc1cccc(C2C=C(c3cccs3)Nc3ncnn32)c1 (stereo not drawn)	65*	13
O=C1Nc2ccccc2C1=Cc1ccc(CN2C(=O)c3ccccc3C2=O)o1	-6	/
O=[N+]([O-])c1ccccc1CN1CCCCCCC1	-3	-1
SMILES	Pf apPOL inh	mHTT-CaM PPI inh
CCOC(=O)c1ccc(N=Cc2cc(I)cc(I)c2O)cc1	-26	/
COc1cccc(C2CC(c3cccc(Cl)c3)n3ncnc3N2)c1 (stereo not drawn)	1	5
Cc1cccc(CNc2ccc3c(c2)OCO3)c1	3	100*
Nc1ccc(S(=O)(=O)Nc2cccc3cccnc23)cc1	-2	57*
CCNC(=O)N1CCCC1c1nc2cc(-c3ccc(N(C)C)cc3)ccc2o1 (stereo not drawn)	-3	84*
O=C1NCCN(Cc2ccccc2)C1=O	-6	-1
N#Cc1ccc(Oc2ccc(C(=O)O)cc2)cc1	4	1
COCCCNC(=O)N1CCCCCC1c1cccs1 (stereo not drawn)	4	-4
CC12CC(NC(=O)N1CCc1ccccc1)c1ccccc1O2 (stereo not drawn)	2	-2
COc1cc(C(c2c(C)[nH][nH]c2=O)c2c(C)[nH][nH]c2=O)ccc1O	0	6
Cc1ccc(Nc2cc(C)nc3ccnn23)cc1	1	-5
COc1ccccc1N1CCN(C(=O)c2ccc(-c3cccnc3)nc2)CC1	-2	4
Cc1ccc(NS(=O)(=O)c2cc3c(s2)CCN(C(=O)C2CC2)C3)cc1F	-2	5
Fc1ccc(C2Nc3ccc(OC(F)(F)F)cc3C3C=CCC32)cc1 (stereo not drawn)	/	37
Cc1nc2c(C(=O)NC3CCCCC3)cnn2c(C)c1Cc1cccc(Cl)c1	12	61*
CC(C)NC(=O)N1CCCC(c2cccc(C(=O)NCc3cccs3)c2)C1 (stereo not drawn)	-3	-3
COc1ccc(C(CCN2CCCC2)c2c(O)cc(OC)cc2OC)cc1 (stereo not drawn)	-4	14
COc1ccc(OCC2c3cc(OC)c(OC)cc3CCN2C(=O)c2c(F)cccc2F)cc1 (stereo not drawn)	82*	30
CCCN1C(=O)Cc2ccccc2C1C(=O)NCc1ccccc1OCC (stereo not drawn)	-2	3
CS(=O)(=O)c1ccc2nc(NC(=O)/C=C/c3ccccc3Cl)sc2c1	-1	75*
